Source: PubChem BioAssay
AMA1-RON2 inh = qHTS for Inhibitors of AMA1-RON; Towards Development of Antimalarial Drug Lead: Primary Screen. Potency, µM (titrated, usually from 58.2 µM), without a hit: at the highest dose activity change, negative = inhibition, usual class: inhibitors. 360,000 tested, 0.2% active. AlphaScreen AMA1-biotinylated RON2 peptide binding. AID 720542, 2013;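 further: 0% = vehicle wells and -100% = peptide control; nearly all actives have a fitted effect of over 45% in size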
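AMA1 (3D7) with his tag at 25 nM final met compounds first, then biotinylated RON2 peptide at 25 nM; detection used donor plus acceptor beads, 10 µg/mL apiece, read by AlphaScreen after 30 min at room temperature.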
SARS PLP yeast = qHTS of Yeast-based Assay for SARS-CoV PLP | S. cerevisiae expressing SARS-CoV PLpro, growth rescue | Potency, µM (series often up to 32.9 µM), for the others: at the highest dose activity, positive = growth rescue, most hits filed as activators | 330,000 tested, 0.19% active | AID 485353, 2010; calls by dose curve; further: 0% is about no effect; nearly all actives have a fitted effect of over 55% in size
Pf growth 96h = Primary qHTS for delayed death inhibitors of the malarial parasite plastid, 96 hour incubation | P. falciparum luciferase reporter growth, 96 h | Potency, µM (doses to about 28.7 µM), for inactives: top-dose activity change, negative = inhibition, most hits filed as inhibitors | 320,000 tested, 6.9% active; further: on the % scale 0 is the no-effect control and ±100 the full control effect
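P. falciparum expressing integrated firefly luciferase grown in erythrocytes (2% hematocrit, 0.05% parasitemia final) with compounds for 96 hours at 37 C, 5% CO2. Growth inhibition read as loss of luminescence after adding luciferase detection reagent.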
Pf growth 48h = Primary qHTS for delayed death inhibitors of the malarial parasite plastid, 48 hour incubation; P. falciparum luciferase growth in erythrocytes, 48 h; Potency, µM (highest dose often 28.7 µM), inactives show top-dose activity change, negative = inhibition, usual class: inhibitors; 310,000 tested, 5.9% active; AID 504832, 2011; further: on the % scale 0 is the no-effect control and ±100 the full control effect
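A one-generation exposure of luciferase-tagged malaria parasites in RPMI 1640/Albumax erythrocyte culture, 37 C and 5% CO2. Inhibition is inferred from decreased luminescence after adding detection reagent.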
Numbers without * were called inactive; ? = inconclusive; . = not tested or not shown; [ ] = another dose, or the depositor's remark. An excerpt weighted towards active compounds, which were near 9.4% of everything screened. Unless noted, the call rests on the fitted dose curve; in most records, active means well fitted curve in the direction sought with a large enough effect; inconclusive means small, poorly fitted or top-dose-only effect, or another doubt; inactive means no such curve, though single readings can be large; an effect the other way counts as inactive or inconclusive. Potency means the concentration at half of the fitted maximal effect.

SMILES	AMA1-RON2 inh	SARS PLP yeast	Pf growth 96h	Pf growth 48h
Cc1ccc(C(=O)NC(C)c2ccc(-n3ccnc3)cc2)cc1S(=O)(=O)N1CCOCC1 (centres undefined)	-25%	-2%	?	?
O=C(CCS(=O)(=O)c1cccs1)Nc1ccc(C(=O)NCc2ccccc2)cc1	-2%	1%	39%	.
COc1ccc2c(c1)CCC/C2=N\Nc1nc(C(=O)NN)cs1	33%	-1%	?	10µM*
CC(=O)[C@H]1CC[C@H]2[C@@H]3CCC4=CC(=O)CC[C@]4(C)[C@H]3CC[C@]12C	-2%	-38%	10µM*	?
O=C(COc1coc(CN2CCN(c3ccccc3)CC2)cc1=O)Nc1cccc(F)c1	5%	-5%	?	5%
COc1cc(CCCN2C(N)=NC[C@H]2Cc2ccc(O)cc2)cc(OC)c1OC	4%	8%	2.3µM*	8.3µM*
Cc1ccccc1C(=O)OCCN1CCOCC1	4%	3%	8.3µM*	9%
CCCNC(=O)Cn1c(=O)/c(=C/c2ccc(-c3cccc([N+](=O)[O-])c3)o2)s/c1=C\C(=O)C(C)(C)C	19%	.	.	.
COc1ccc(N(C)C(=O)Nc2ccc3c(c2)nnn3C)cc1	-7%	-1%	15%	12%
CCC(C(=O)Nc1ccccc1OC)n1c(C(=O)OC)cc2ccsc21 (centres undefined)	49%	-9%	?	12µM*
C=CCN1CCc2cccc3c2[C@H]1Cc1ccc(O)c(O)c1-3	-7%	-6%	-46%	?
Cc1ccc(NS(=O)(=O)c2ccc(OCC(=O)Nc3cccc([N+](=O)[O-])c3)c(C)c2)cc1	-17%	-1%	15µM*	?
COc1ccc2cc(C(=O)NCc3ccccc3)c(=Nc3ccc(C(=O)O)cc3)oc2c1	5%	2%	0.41µM*	?
COc1ccc(N2CCC(CNC(=S)Nc3cc(C)ccc3C)C2)cc1 (centres undefined)	?	-2%	?	?
Cc1ccc(NC(=O)Nc2cccs2)cc1	16%	-13%	7.4µM*	56%
COc1ccc(Cc2nnc(NC(=O)C3CC(=O)N(c4ccccc4)C3)s2)cc1OC (centres undefined)	-24%	-1%	2.9µM*	0%
CC1CC(C)CN(S(=O)(=O)c2ccc(C(=O)OCC(=O)Nc3ccccc3)cc2)C1 (centres undefined)	-12%	.	.	.
CCc1ccc(OCC(=O)N2CCN(c3ccccc3F)CC2)cc1	8%	0%	6.6µM*	17%
CCC1=Nc2cc(C(=O)NCC3CCCO3)ccc2Sc2ccc(Br)cc21 (centres undefined)	-1%	-10%	?	2.9µM*
COCC(=O)N1CCC(Oc2ccc(C(=O)NCc3cc(C(C)C)no3)cc2)CC1	-10%	3%	?	3%
COc1ccc(C2CC(c3ccc4ccccc4c3)=NN2C(=O)CN2CCC(C(N)=O)CC2)cc1 (centres undefined)	-11%	2%	?	?
Cc1nc(C)n(CC(C)C(=O)N2CCN(S(=O)(=O)c3ccccc3)CC2)n1 (centres undefined)	1%	29%	-29%	?
COCc1cc(=O)n2[nH]c(N)nc2n1	5%	2%	?	10µM*
COc1ccc(Cl)cc1NC(=O)C[n+]1cccc(C)c1	-8%	0%	18%	12µM*
Cc1cnc(NC(=O)CN2CCN(c3ccccc3F)CC2)s1	-6%	-3%	14%	-4%
SMILES	AMA1-RON2 inh	SARS PLP yeast	Pf growth 96h	Pf growth 48h
Cc1cccc(NC(=O)CCN2C(=O)C3C4CCC(C4)C3C2=O)c1C (centres undefined)	-5%	6%	31%	-1%
COc1ccc(N2CCN(c3cc(C)c4ccc(O)cc4n3)CC2)cc1	-28%	7%	126%	13µM*
CC(C)n1nnnc1C1c2ccccc2C(=O)N1CCc1ccccc1F (centres undefined)	24%	.	.	.
O=C(Cn1c(=O)c2c(ncn2Cc2ccccc2)n(Cc2ccccc2)c1=O)N1CCc2ccccc21	-8%	-7%	.	3.3µM*
O=C(CN1C(=O)C2CC=C(Cl)CC2C1=O)Nc1ccc(C(=O)O)cc1 (centres undefined)	4%	-3%	13µM*	20%
Cc1ccc(N(CN2C(=O)c3ccccc3C2=O)C(=O)c2ccc([N+](=O)[O-])cc2[N+](=O)[O-])cc1	-19%	-20%	3.7µM*	20%
Cc1cc([N+](=O)[O-])ccc1NC(=O)c1sc2ncn(CC(=O)N3CCOCC3)c(=O)c2c1C	0%	1%	15µM*	?
CS(=O)(=O)N1N=C(c2ccc(Cl)cc2)CC1c1cccs1 (centres undefined)	-7%	-7%	3%	.
C=CCN(CC=C)C(=O)c1ccc(OC2CCN(C(C)=O)CC2)c(OC)c1	2%	-1%	2.9µM*	?
Nc1c(O)cccc1C(=O)O	-29%	.	.	.
Cc1cc(C)c(C(=O)N(CCN(C)C)CC2CCCN(Cc3ccccc3F)C2)o1 (centres undefined)	-12%	2%	?	12µM*
CCCCCOC(=O)C(C)Sc1n[nH]c(=O)[nH]c1=O (centres undefined)	-8%	1%	30%	-2%
Cc1ccc(Cn2nnc3c(=O)[nH]c(C4CCN(S(=O)(=O)c5ccc(S(=O)(=O)NC6CC6)cc5)CC4)nc32)cc1	-4%	1%	1.5µM*	?
CC(NC(=O)c1cc(S(=O)(=O)N2CCOCC2)ccc1F)c1ccc(-n2ccnc2)cc1 (centres undefined)	-1%	-5%	9.3µM*	-22%
Cc1ccccc1Nc1nc(N)nc(COC(=O)c2ccccc2)n1	-8%[11.6 µM]	5%	471%	191%
Cc1ccccc1S(=O)Cc1ccc(C(=O)NC2CC2)o1 (centres undefined)	-7%	2%	-4%	-9%
COc1cccc(-n2c(SCC(=O)Nc3nccs3)nnc2-c2ccoc2C)c1	-2%	-20%	145%	8.3µM*
O=C(C1CCN(c2nnc(-n3cccc3)s2)CC1)N1CCN(Cc2ccc3c(c2)OCO3)CC1	-6%	-10%	1.5µM*	?
C[C@@H](O)CNC(=O)c1[nH]cnc1C(=O)Nc1cccc(Cl)c1	85%	.	.	.
Cc1ccc2c(c1)C(=O)C(=O)N2CC(=O)OC(C)C	0%	4%	0.029µM*	46%
COc1cc(C(=O)NCc2ncccc2C)ccc1OC1CCN(C(C)=O)CC1	39%	25%	15µM*	20%
CCOC(=O)[C@H]1[C@H]2COc3ccc(Br)cc3[C@@H]2N2C(=O)CN(Cc3ccc(OC)cc3)C(=O)[C@@]12C	24%	-1%	?	7.4µM*
